HT1080 IDH1KD tx: qHTS for induction of synthetic lethality in tumor cells producing 2HG: qHTS for the HT-1080-IDH1KD cell line | HT-1080 IDH1 knockdown viability, ATP luminescence, 48 h | Potency, µM (highest dose often 46.1 µM), for the others: at the highest dose activity, negative = toxicity, most hits filed as cytotoxic | 360,000 compounds, 2% hits | AID 686971, 2013;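 note: potency is the fitted concentration of half-maximal effect; 0% = DMSO wells and -100% = cell-free medium wells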
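Cytotoxicity counter-line: IDH1KD HT-1080, 48 h, CellTiter-Glo. Curves classed by r2, magnitude and activity.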
HT1080NT lethal: qHTS for induction of synthetic lethality in tumor cells producing 2HG: qHTS for the HT-1080-NT fibrosarcoma cell line. HT-1080-NT fibrosarcoma viability, CellTiter-Glo ATP luminescence, 48 h. Potency, µM (doses to about 46.1 µM), for the others: at the top dose activity, negative = less viability, usual class: cytotoxic. 360,000 compounds, 1.6% hits;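 note: NT is the 2HG producing partner of a matched IDH1 knockdown line; potency is the fitted concentration of half-maximal effect; 0% = DMSO-treated cells and -100% = media-only wells without cells; nearly all actives have a fitted effect of over 55% in size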
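Fibrosarcoma NT cells, 750 per well in 5% FBS RPMI, were exposed to compound for 48 hours. Viability: CellTiter-Glo luminescence.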
DT40 TDP1 no CPT: qHTS for Inhibitors of human tyrosyl-DNA phosphodiesterase 1 (TDP1): qHTS in cells in absence of CPT; 420,000 compounds, 15% hits; DT40 Tdp1-/- hTDP1 cells, no CPT, ATP luminescence, 48 h; Potency, µM (series often up to 46.2 µM), inactives show at the highest dose activity change, negative = growth inhibition, actives largely listed as inhibitors; note: potency is the fitted concentration of half-maximal effect; nearly all actives have a fitted effect of over 55% in size
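A cellular qHTS used chicken DT40 cells lacking endogenous Tdp1 but carrying stably transfected human TDP1. Compounds were applied without camptothecin, and cell growth kinetics were judged by ATP-dependent luminescence after ≥48 hr.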
IL1B secr inh: qHTS for Inhibitors of Inflammasome Signaling: IL-1-beta AlphaLISA Primary Screen; 360,000 compounds, 4.7% hits; THP-1 LPS/ATP IL-1B secretion, AlphaLISA, 16 h; hits give low values; activity change, % at 57.5 µM; in the data active = activity change below about -50%; inconclusive = mostly about -30% to -49%
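THP-1 cells pretreated 1 hr with compounds (up to 57.5 uM final), then stimulated with LPS (250 ng/mL final) plus ATP (1.25 mM final); secreted IL-1B measured by AlphaLISA after 16 hr, decreased signal indicating inhibition.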
DT40 TDP1 CPT: qHTS for Inhibitors of human tyrosyl-DNA phosphodiesterase 1 (TDP1): qHTS in cells in presence of CPT | chicken DT40 Tdp1-/-;hTDP1 cells + 20 nM CPT, ATP luminescence, 48 h | Potency, µM (titrated, usually from 46.2 µM), for inactives: at the highest dose activity change, negative = growth inhibition, actives largely listed as inhibitors | 420,000 compounds, 12% hits | AID 686979, 2013; note: potency is the fitted concentration of half-maximal effect; nearly all actives have a fitted effect of over 55% in size
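Chicken DT40 Tdp1-/- cells complemented with human TDP1, 400 cells/well, exposed to compounds plus 20 nM camptothecin for at least 48 h at 37 C; viability read as ATP content by CellTiter-Glo luminescence.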
ELG1 DNA repair: qHTS screen for small molecules that inhibit ELG1-dependent DNA repair in human embryonic kidney (HEK293T) cells expressing luciferase-tagged ELG1; HEK293T ELG1-luciferase reporter, luminescence, 16 h; DNA damage induced by 5-fluorouridine; Potency, µM (series often up to 46.1 µM), for the others: top-dose activity change, negative = inhibition, hits mostly inhibitors; 330,000 compounds, 2.3% hits; AID 504467, 2011; note: potency is the fitted concentration of half-maximal effect; nearly all actives have a fitted effect of over 55% in size
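HEK293T cells expressing luciferase-tagged ELG1 (2,000/well) received 5-Fluorouridine plus compound or DMSO for 16 hr at 37 °C. Luciferase was read by ONE-Glo luminescence after 30 min at room temperature.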
The depositor's hits bear a star; ? = inconclusive; . = no result shown; [ ] = dose if it differs, or a comment. Compounds with a hit are over-represented: about 19% of the library has one in this group of screens. Unless noted, calls come from the whole dose curve; as a rule, active = well fitted curve in the direction sought with a large enough effect; inconclusive = small, poorly fitted or top-dose-only effect, or another doubt; inactive = no such curve, though single readings can be large; an effect the other way counts as inactive or inconclusive. Unless noted, % is set by controls: 0 for no effect and ±100 for the full control effect.

SMILES	HT1080 IDH1KD tx	HT1080NT lethal	DT40 TDP1 no CPT	IL1B secr inh	DT40 TDP1 CPT	ELG1 DNA repair
Cc1ccc(OCC(=O)N2N=C(c3ccncc3)CC2(O)C(F)(F)F)cc1C (stereo not drawn)	-24%	?	21µM*	5	?	-30%
O=C(NN=C1CCCCCCC1)c1ccc(F)cc1	-22%	-20%	?	38	?	15%
CCOc1cc(/C=N/NS(=O)(=O)c2ccccc2)ccc1OS(=O)(=O)c1ccc(C)cc1	-5%	-7%	-25%	-4	?	?
CN1C(=O)[C@H]2[C@@H](/C=C/c3ccccc3)N3C(=O)CN(Cc4ccccn4)C(=O)[C@@]3(C)[C@H]2C1=O	12%	13%	-4%	19	1%	0%
Cc1cc(N2CCN(c3ccccc3)CC2)nc(-c2ccccc2)n1	-22%	-2%	10µM*	-8	23µM*	?
CC(=NNC(=S)N1CC2CCC(CC2)C1)c1cnccn1	?	?	-116%	-107*	-113%	.
CCn1c2ccc(OC)cc2c2nc3ccccc3nc21	?	-23%	12µM*	-10	?	?
COc1cc(S(=O)(=O)N2CC(=O)Nc3ccccc32)ccc1NC(C)=O	3%	6%	-3%	42	11%	-5%
COc1cc(/C=N/NC(=O)Cn2cnc3c2c(=O)n(C)c(=O)n3C)cc(OC)c1OC	6%	7%	-3%	45	23%	2%
O=C(NC1CCN(Cc2ccccc2)CC1)c1ccccc1OCc1ccccc1Cl	?	-29%	?	-88*	16µM*	0%
O=C(Nc1nc(-c2ccccn2)cs1)C1CCCC1	-25%	-6%	5.2µM*	-71*	2.9µM*	?
Cc1cc(C)cc(S(=O)(=O)c2cnc3ccccc3n2)c1	?	-16%	?	-99*	?	5%
CCOc1ccc2c(c1)C(C)=CC(C)(C)N2S(=O)(=O)c1ccc(F)cc1	?	?	?	143	?	-11%
FC(F)(F)c1ccc(/C=N/n2c(C3CCCCC3)n[nH]c2=S)cc1	7%	-16%	?	-10	?	-5%
COCCCNC(=O)CCCn1c(=O)c2cccn2c2cccnc21	.	.	-10%	.	0%	.
OC(COc1cccc2ccccc12)CN1CCOCC1 (stereo not drawn)	12%	-1%	-21%	3	1%	.
O=C(CSc1ccccc1C(=O)N1CCN(c2ccc([N+](=O)[O-])cc2)CC1)N1CCCC1	-6%	?	15µM*	-15	12µM*	15µM*
CC1(C)SC(=S)N(/N=C/c2ccccc2O)C1N(O)C(=O)Nc1ccccc1 (stereo not drawn)	?	18µM*	16µM*	?	12µM*	?
CC(C)(C)c1nc(SCC(=O)NNC(=O)c2ccccc2)c2ccccc2n1	?	?	?	-91*	?	?
CCOC(=O)CN(c1sc(C)c(C)c1C(=O)OCC)S(=O)(=O)c1ccc(C)cc1	-18%	-11%	15µM*	-5	?	.
O=C(CCS(=O)(=O)c1ccc(F)cc1)Nc1nnc(-c2ccco2)o1	2%	-1%	?	-20	?	-13%
CC1NC(C(=O)O)Cc2c1[nH]c1ccccc21 (stereo not drawn)	.	.	-17%	.	-6%	.
COc1ccc(CC(=O)Nc2ccc(-c3cn4ccccc4n3)cc2)cc1	?	?	?	19	13µM*	?
CCOC(=O)c1sc2ncn(CC(=O)Nc3ccc(OCC)cc3)c(=O)c2c1C	.	.	-2%	.	2%	.
COc1cc(/C=C/C(=O)OCC(=O)NCCc2ccc(S(N)(=O)=O)cc2)ccc1OCC#N	-3%	-1%	1%	-9	-3%	12%
SMILES	HT1080 IDH1KD tx	HT1080NT lethal	DT40 TDP1 no CPT	IL1B secr inh	DT40 TDP1 CPT	ELG1 DNA repair
c1ccc(-c2nccc3ccccc23)cc1	10%	8%	3%	25	-4%	.
CCCCC(=O)NC(c1ccc(Cl)cc1)c1ccc2cccnc2c1O (stereo not drawn)	?	?	1.2µM*	156	1.3µM*	.
CC1=C(c2ccc(C)cc2)S(=O)(=O)NC1=NCCCN1CCN(c2ccc(F)cc2)CC1	.	.	15µM*	.	15µM*	.
Cn1cc(CNCc2ccc(OC(F)(F)F)cc2)c(-c2ccc3c(c2)OCCO3)n1	-6%	21µM*	2.6µM*	-25	7.3µM*	10%
COc1ccc(CCNC(=O)CCCCCn2c(SCC(N)=O)nc3cc4c(cc3c2=O)OCO4)cc1OC	-2%	1%	?	-15	?	-7%
COc1ccc2c(c1)C(C)=CC(C)(C)N2S(=O)(=O)c1ccc(NC(C)=O)cc1	?	?	2.3µM*	67	5.8µM*	-2%
COC(=O)c1ccc(C(=O)OC)c(NC(=O)N2c3ccccc3Sc3ccccc32)c1	-4%	4%	?	35	?	-3%
CSc1ncc(C(=O)N2CCN(c3cc(C)ccc3C)CC2)c(C)n1	.	.	?	.	21µM*	.
Cc1cc(C)c(C#N)c(SCC(=O)c2cc(C)n(CCc3ccccc3)c2C)n1	-10%	0%	18µM*	-11	18µM*	-26%
COC(=O)c1nccnc1C(=O)Nc1ccccc1N1CCOCC1	1%	1%	-3%	23	-3%	?
Cc1oc2ncnc(N3CCOCC3)c2c1C(=O)NCc1ccccc1	.	.	-13%	.	-7%	.
O=C(CN1CCCC1)N1c2ccccc2Sc2ccc(C(F)(F)F)cc21	-2%[9.24 µM]	-7%	?	-3	?	12%
O=[N+]([O-])c1cccc(N=NNc2cccc([N+](=O)[O-])c2)c1	4%	7%	18µM*	-30	?	.
